An excerpt weighted towards active compounds, which were near 21% of everything screened.
RORgamma inh – qHTS for inhibitors of ROR gamma transcriptional activity | Nuclear receptor ROR-gamma (Mus musculus), P51450 | Drosophila S2 Gal4-RORgamma UAS-luciferase reporter, 20 h | Potency, µM (series often up to 53.6 µM), for inactives: at the highest dose activity change, negative = inhibition, most hits filed as inhibitors | 310,000 tested, 5.4% active | AID 2551, 2010; note: potency is the fitted concentration of half-maximal effect; nearly all actives have a fitted effect of over 60% in size
Target sequence (P51450 whole entry, looked up, the tested form may be a part): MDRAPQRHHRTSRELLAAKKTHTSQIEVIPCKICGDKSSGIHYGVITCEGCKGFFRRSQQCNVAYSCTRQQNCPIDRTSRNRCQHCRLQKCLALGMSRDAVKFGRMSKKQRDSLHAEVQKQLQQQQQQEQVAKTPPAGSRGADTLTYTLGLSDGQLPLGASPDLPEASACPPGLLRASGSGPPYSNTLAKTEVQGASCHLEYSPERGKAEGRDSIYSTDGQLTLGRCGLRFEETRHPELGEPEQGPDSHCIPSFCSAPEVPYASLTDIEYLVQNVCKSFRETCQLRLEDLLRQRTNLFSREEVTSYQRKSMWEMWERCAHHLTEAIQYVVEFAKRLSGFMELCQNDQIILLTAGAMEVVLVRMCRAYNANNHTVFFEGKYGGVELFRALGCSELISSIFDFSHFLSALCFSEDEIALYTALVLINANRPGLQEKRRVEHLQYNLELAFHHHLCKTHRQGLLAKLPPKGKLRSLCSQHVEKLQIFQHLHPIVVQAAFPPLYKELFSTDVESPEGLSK
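Stably transfected Drosophila Schneider cells are the test system, with ROR gamma fused to Gal4 and luciferase under UAS control; luminescence is read after 20 hr of 700 uM copper sulfate induction at ambient temperature.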
ELG1 repair inh – qHTS screen for small molecules that inhibit ELG1-dependent DNA repair in human embryonic kidney (HEK293T) cells expressing luciferase-tagged ELG1; HEK293T ELG1-luciferase reporter, luminescence, 16 h; DNA damage induced by 5-fluorouridine; 330,000 tested, 2.3% active; Potency, µM (highest dose often 46.1 µM), inactives show at the top dose activity change, negative = inhibition, actives largely listed as inhibitors; AID 504467, 2011; note: potency is the fitted concentration of half-maximal effect; nearly all actives have a fitted effect of over 55% in size
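Cells (2,000 per well) received 5-fluorouridine plus test compound or DMSO and were incubated 16 hr at 37 °C, 5% CO2. Luciferase activity was read by luminescence 30 min after ONE-Glo addition; signal suppression marked inhibition of damage-induced ELG1 function.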
IL-1B inflam inh – qHTS for Inhibitors of Inflammasome Signaling: IL-1-beta AlphaLISA Primary Screen | THP-1 LPS/ATP IL-1B secretion, AlphaLISA, 16 h; stronger effect = lower value | activity change, % at 57.5 µM | 360,000 tested, 4.7% active | AID 743279, 2014; in the data active = activity change below about -50%; inconclusive = mostly about -30% to -49%
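THP-1 cells pretreated 1 hr with compounds (up to 57.5 uM final), then stimulated with LPS (250 ng/mL final) plus ATP (1.25 mM final); secreted IL-1B measured by AlphaLISA after 16 hr, decreased signal indicating inhibition.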
Gal4-VP16 FLuc – VP16 counterscreen qHTS for inhibitors of ROR gamma transcriptional activity. Drosophila S2 Gal4-VP16 UAS-luciferase, luminescence, 20 h. Potency, µM (highest dose often 53.6 µM), for the others: at the highest dose activity, negative = inhibition, actives largely listed as inhibitors. AID 2546, 2010. 310,000 tested, 3.5% active;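 note: Gal4-VP16 expression switched on by copper sulfate through the metallothionein promoter; potency is the fitted concentration of half-maximal effect; nearly all actives have a fitted effect of over 50% in size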
TDP1 cell noCPT – qHTS for Inhibitors of human tyrosyl-DNA phosphodiesterase 1 (TDP1): qHTS in cells in absence of CPT. 420,000 tested, 15% active. DT40 Tdp1-/- hTDP1 cells, no CPT, ATP luminescence, 48 h. Potency, µM (top dose mostly 46.2 µM), for inactives: at the top dose activity change, negative = growth inhibition, actives largely listed as inhibitors; note: potency is the fitted concentration of half-maximal effect; nearly all actives have a fitted effect of over 55% in size
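DT40 Tdp1-/-;hTDP1 cells, no CPT (DMSO vehicle only), 400 cells/well; compounds pin-transferred; ≥48 hr, 37 °C; CellTiter-Glo 30 min RT dark, luminescence read.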
TDP1 cell CPT – qHTS for Inhibitors of human tyrosyl-DNA phosphodiesterase 1 (TDP1): qHTS in cells in presence of CPT. chicken DT40 Tdp1-/-;hTDP1 cells + 20 nM CPT, ATP luminescence, 48 h. Potency, µM (titrated, usually from 46.2 µM), inactives show at the highest dose activity change, negative = growth inhibition, actives largely listed as inhibitors. 420,000 tested, 12% active. AID 686979, 2013; note: potency is the fitted concentration of half-maximal effect; nearly all actives have a fitted effect of over 55% in size
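Chicken DT40 Tdp1-/- cells stably complemented with human TDP1 were seeded at 400 cells/well in medium containing 20 nM camptothecin, exposed to pin-transferred compounds, and grown at 37 °C for at least 48 hr. Viability was read as ATP luminescence.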
The depositor's hits bear a star; i = inactive; ? = inconclusive; / = no result given; [ ] = remark or other dose. Unless noted, calls come from the whole dose curve; as a rule, active = well fitted curve in the direction sought with a large enough effect; inconclusive = small, poorly fitted or top-dose-only effect, or another doubt; inactive = no such curve, though single readings can be large; an effect the other way counts as inactive or inconclusive. % is set by controls: 0 for no effect and ±100 for the full control effect.

SMILES	RORgamma inh	ELG1 repair inh	IL-1B inflam inh	Gal4-VP16 FLuc	TDP1 cell noCPT	TDP1 cell CPT
CCN(CC)S(=O)(=O)c1ccc(N2CCCC2)c(NS(=O)(=O)c2ccc([N+](=O)[O-])cc2)c1	42%	-5%	8	-3%	-28%	?
CC(C)n1c(SCC(=O)c2ccc(F)cc2)nc2c(sc3ccccc32)c1=O	/	/	/	/	6%	8%
CN(C(=O)c1ccc(NC(=O)Cc2ccc(NC(=O)C3CCN(C(=O)CCc4ccccc4)CC3)cc2)cc1)C1CCCC1	/	/	19	/	21µM*	23µM*
CCCCN(C=O)c1c(CC)nc2c(OCC3CCCCC3)cccn12	/	/	-4	/	9.2µM*	21µM*
COc1ccc(-c2nc(CN3CCC(C(=O)NC4CCCC4)CC3)c(C)o2)cc1OC	3%	10%	36	-6%	0%	-5%
COc1cccc2oc3ccc(C#CC4(N)CCCCC4)cc3c(=O)c12	?	?	-97*	?	3.7µM*	7.3µM*
CC(C)(C)c1ccc(C(=O)NC(=S)Nc2sc3c(c2C#N)CCC3)cc1	1%	12%	?	-7%	?	?
CCOc1ccc(-c2nc(Cn3c(=O)cc(C)c4c(C)nn(-c5ccc(C)cc5)c43)c(C)o2)cc1	/	/	/	/	1%	-17%
CCC(C)C(NC(=O)c1ccc(Cl)cc1)C(=O)Nc1cccnc1 (stereo unspecified)	4%	?	-85*	5%	-2%	-9%
CN1CCCc2ccccc21	/	/	/	/	-14%	-1%
CCN(Cc1ccccc1)C(=O)Cn1c(=O)n(-c2ccc(C)c(C)c2)c(=O)c2c(C)c(C)sc21	/	/	/	/	?	21µM*
Cc1ccc(NC(=S)N/C(=N/S(=O)(=O)c2ccccc2)c2ccccc2)cc1	?	?	-1	13µM*	0%	2%
CCn1cc(C(=O)O)c(=O)c2cnc(N3CCN(C(=S)NC(=O)c4ccc(Cl)cc4)CC3)nc21	1µM*	?	?	-1%	22%	-9%
Cc1ccc(C(=O)NC(=S)N2CC(C)OC(C)C2)cc1[N+](=O)[O-] (stereo unspecified)	0.4µM*	-4%	18	0.71µM*	?	?
Cc1csc(=O)n1CCC(=O)OC(C)C(=O)NCc1ccccc1 (stereo unspecified)	/	14%	-16	/	2%	0%
O=C(c1cnn2c(C(F)F)cc(-c3ccccc3)nc12)N1CCN(Cc2ccc3c(c2)OCO3)CC1	16%	?	i	-11%	26µM*	?
CCCCNC(=O)C(c1ccc(OCC(=O)OC)c(C(=O)OC)c1)N(CCOC)C(=O)CCCCCN1C(=O)NC(c2ccc(-c3ccccc3)cc2)C(C(=O)OCc2ccccc2)=C1C (stereo unspecified)	11%	?	/	4%	/	/
CC(Sc1ncnc2ccccc12)C(=O)Nc1ccc2c(c1)OCCO2 (stereo unspecified)	?	?	-12	-1%	13µM*	15µM*
Cc1nn(-c2ccccc2)c(OC(=O)C(C)(C)C)c1Sc1ccccc1	/	/	/	/	-20%	-22%
Cc1ccccc1C1C=C(c2ccc(Cl)cc2)Nc2nnnn21 (stereo unspecified)	/	/	/	/	?	-28%
CCOc1ccc(OCC(O)CN2CCc3ccccc3C2)cc1 (stereo unspecified)	21%	-14%	6	26%	?	-25%
COc1ccc(-c2n[nH]c3c2cnc2cc(OC)c(OC)cc23)cc1	/	/	/	/	-22%	-14%
CCN(CC)S(=O)(=O)c1ccc2c(c1)nc(-c1ccccn1)n2C	23%	?	-11	18%	?	-22%
CSc1nc(N)nc(SCC(=O)C23CC4CC(CC(C4)C2)C3)c1C#N	?	21µM*	-21	-16%	18µM*	?
CN(c1ccccc1)c1cc(Br)nc(Br)c1	/	/	26	/	?	6%
SMILES	RORgamma inh	ELG1 repair inh	IL-1B inflam inh	Gal4-VP16 FLuc	TDP1 cell noCPT	TDP1 cell CPT
Cc1ccc(S(=O)(=O)Nc2ccc(Cl)cc2)cc1NC(=O)c1cc2c(s1)CCCC2	?	?	-64*	-5%	?	?
Cc1ccc(CNS(=O)(=O)c2c(C)nc3sc(C)cn3c2=O)cc1	/	/	/	/	-26%	?
Cn1ccnc1SCCNC(=O)CCc1nnc(CCc2ccccc2)o1	12%	0%	2	-18%	?	34%
CCNC(=O)C1CCCN(C(=O)c2cc(C)oc2C)CC1 (stereo unspecified)	/	/	23	/	-21%	-1%
CN(C)C(=O)CN1CCN(C(=O)CCl)CC1	-19%	?	-4	-2%	16µM*	?
Cc1cccc(NC(=O)C2CCN(S(=O)(=O)c3c(C)noc3/C=C/c3ccco3)CC2)n1	?	13µM*	?	-20%	23µM*	16µM*
Cn1nnnc1SCCNCc1ccccc1OCc1ccccc1F	/	/	/	/	?	18µM*
O=S(=O)(Nc1nc2ccccc2nc1N1CCc2ccccc2C1)c1ccc(Br)cc1	7.9µM*	?	13	?	18µM*	?
CSc1ncc(CN2CCc3c([nH]c4ccccc34)C2c2cccc(C)n2)cn1 (stereo unspecified)	0%	?	35	-14%	26µM*	?
COc1ccccc1N(CCC#N)C(=S)Nc1ccc(S(=O)(=O)N2CCOCC2)cc1	/	-1%	-3	/	?	-9%
Cc1ccc(C)c(NCC(O)c2ccccc2)c1 (stereo unspecified)	28%	4%	-19	26%	0%	-2%
CSC1=N/C(=C\c2ccc(F)cc2)C(=O)S1	-12%	12%	17	2%	-22%	1%
CCOC(=O)c1c(C)oc2nc(C)nc(NCC3CCN(Cc4cccc(Cl)c4)CC3)c12	/	/	/	/	-19%	-21%
CCCC(=O)N(CCN1CCOCC1)c1nc2c(C)ccc(C)c2s1	-32%	-1%	3	4%	-22%	-25%
CCOC(=O)CNC(c1ccccc1)c1cc(Br)ccc1NC(=O)c1cccc(Cl)c1 (stereo unspecified)	/	/	/	/	23µM*	?
Cc1ccc(N(C(=O)CNC(=O)c2ccco2)C(C(=O)NC2CCCCC2)c2cccnc2)cc1C (stereo unspecified)	-4%	1%	-13	-2%	2%	0%

Screening results (PubChem)
